The nature of test [1]: NCI Yeast Anticancer Drug Screen. Data for the rad50 strain (AID 155).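 Also: 0% = growth of vehicle-only cultures of the same strain.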 The conditions noted are these: S. cerevisiae rad50 strain growth inhibition; at 50.0 µM; hits give high values. The gist of the method:
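Inhibition values express reduced yeast growth in compound-treated cultures relative to vehicle-treated controls.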

Test [2] can be described thus: NCI Yeast Anticancer Drug Screen. Data for the mec2-1 strain (AID 157). The conditions noted are these: S. cerevisiae mec2-1 strain, at 50.0 µM, hits give high values. The gist of the method:
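Strain: mec2-1 (DNA repair/cell cycle alteration). Compound exposure, then growth measured; inhibition expressed relative to vehicle.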

The nature of test [3]: NCI Yeast Anticancer Drug Screen. Data for the sgs1 mgt1 strain (AID 161).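 Also: 0% = growth of cultures given vehicle only.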 The conditions noted are these: S. cerevisiae sgs1 mgt1 strain, at 50.0 µM, hits give high values. The essentials: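 Inhibition of yeast growth, normalised to vehicle-treated controls, is reported for a strain bearing genetic alterations in DNA damage repair.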
Test [4] in a line: NCI Yeast Anticancer Drug Screen. Data for the cln2 rad14 strain (AID 165).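 Also: 0% = growth equal to vehicle treated cultures.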 The conditions noted are these: S. cerevisiae cln2 rad14 strain, at 50.0 µM, hits give high values. The essentials: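 Compounds are applied to the cln2 rad14 yeast strain, and growth is then compared with that of vehicle-treated cultures to give inhibition.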
Test [5] is described as follows: NCI Yeast Anticancer Drug Screen. Data for the bub3 strain (AID 167). The conditions noted are these: S. cerevisiae bub3 mutant strain, at 50.0 µM, hits give high values. The essentials:
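Steps: expose the mutant yeast strain to compound; grow alongside vehicle-treated cultures; measure growth; express inhibition against the vehicle cultures.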

Test [6] can be described thus: NCI Yeast Anticancer Drug Screen. Data for the mlh1 rad18 strain (AID 175). The conditions noted are these: S. cerevisiae mlh1 rad18 strain growth inhibition; at 50.0 µM; hits give high values. The essentials:
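Read-out is yeast growth inhibition, calculated against vehicle-only controls. The compound was applied to a strain engineered with DNA damage repair alterations.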

The panel holds about 79,000 compounds, 15% with a hit somewhere; the sample as a whole holds those more often. Unmarked numbers belong to inactive results. Active and inactive are the calls of the source. Rule as the data show it: active = growth inhibition above about 70%; inactive = the rest.

Consider `O=C1N[C@H](Cc2cnc[nH]2)C(=O)N2CCC[C@@H]12`, for which the growth inhibition was 15.2% in test [1]; -3.55% in test [2]; 8.75% in test [3]; 16.1% in test [4]; 9.75% in test [5]; 23.7% in test [6].
Turning to `Cc1ccc(CC(=S)N2CCOCC2)cc1`, the growth inhibition in test [1] is 19.8%; in test [2], 24.2%; in test [3], 10.8%; in test [4] it was 10.9%; in test [5] it was 25.2%; in test [6], 16.6%.
Consider `Cn1c(=O)c2ncn(CC3CCCCC3)c2n(C)c1=O`, for which the growth inhibition was 6.15% in test [1]; 11.6% in test [2]; 5.05% in test [3]; -5.9% in test [4]; 2.05% in test [5]; -4.95% in test [6].
In the case of `O=C(O)CS/C(=N\S(=O)(=O)c1ccccc1)Nc1cccc(Cl)c1`, the growth inhibition in test [1] was -2.85%; in test [2], -24.9%; in test [3], 19.1%; in test [4] it was 12%; in test [5], 5.45%; in test [6], -7.85%.
In the case of `CCN1c2ccccc2CC(CCN(C)Cc2ccccc2)(C(N)=O)c2ccccc21` (stereo not drawn), the growth inhibition in test [1] was 26.1%; in test [2], -1.15%; in test [3], -7.7%; in test [4], 7.45%; in test [5], 5.3%; in test [6], -6.05%.
As for `Cc1ccc(C(=O)NC(N)=O)cc1`, the growth inhibition in test [1] was 12.4%; in test [2], -6.25%; in test [3], -17.8%; in test [4], -51.4%; in test [5], -13.1%; in test [6], -18.6%.
For the compound `C[Si](C)(C)O/C=C1\CCCCC1=O`, the growth inhibition was 5.65% in test [1]; 8.4% in test [2]; 2.5% in test [3]; 14.8% in test [4]; 2.8% in test [5]; -23.6% in test [6].
In the case of `CCCCCC/C=N\OC(N)=O`, the growth inhibition in test [1] was 12.9%; in test [2] it was 15.2%; in test [3], -4.9%; in test [4], -12.9%; in test [5], 3.35%; in test [6] it was 11.8%.
With `Cc1ccc(S(=O)(=O)NN=C2CCS(=O)CC2)cc1` (stereo not drawn), the growth inhibition is -19.6% in test [1]; 10.7% in test [2]; 7.6% in test [3]; -32.4% in test [4]; -10.5% in test [5]; -28.5% in test [6].
In the case of `[Zn+2].c1ccc(-c2c3nc(c(-c4ccccc4)c4[n-]c(c(-c5ccccc5)c5nc(c(-c6ccccc6)c6[n-]c2c2ccccc62)-c2ccccc2-5)c2ccccc42)-c2ccccc2-3)cc1`, the growth inhibition was -37.5% in test [1]; -36.4% in test [2]; -32.6% in test [3]; -6.55% in test [4]; -23.9% in test [5]; -36.8% in test [6].
On to `CN(C)c1ccc(N=C(C#CC#Cc2ccccc2)c2ccccc2)cc1`, for which the growth inhibition in test [1] is 3.85%; in test [2], -4%; in test [3], 7.55%; in test [4], -42.4%; in test [5], -19.4%; in test [6], 24.8%.
`CCOC(=O)CCCCC(N)=O`: the growth inhibition in test [1] is -4.3%; in test [2], -7.6%; in test [3], -15.7%; in test [4], 1.15%; in test [5] it was 11.4%; in test [6], 2.7%.
In the case of `CC1=CC(=O)/C(=C/n2c(=S)sc3ccccc32)C(=O)O1`, the growth inhibition in test [1] is -27.4%; in test [2], 7.1%; in test [3] it was 27.9%; in test [4] it was 23%; in test [5], -29.9%; in test [6], 14.6%.
Regarding `NN(c1ccccc1)c1ccccc1`, the growth inhibition in test [1] was 23.5%; in test [2] it was 6.45%; in test [3], 35.5%; in test [4], 25.9%; in test [5], 24.2%; in test [6] it was 19.1%.
Regarding `Cc1ccccc1C(=O)OC1CCCC1`, the growth inhibition in test [1] was 13.1%; in test [2] it was -1.45%; in test [3] it was 2.95%; in test [4], -19.4%; in test [5] it was 8.1%; in test [6] it was 0.5%.
In the case of `Cc1c(C2CCSc3ccccc3N2)sc2ccccc12` (stereo not drawn), the growth inhibition was -17.2% in test [1]; -27.4% in test [2]; 11.3% in test [3]; 14.6% in test [4]; 4.65% in test [5]; 7.2% in test [6].
Turning to `CCC(C(=O)O)C(C)(C)O` (stereo not drawn), the growth inhibition in test [1] was -10.8%; in test [2], -11.1%; in test [3], -7.95%; in test [4], 7.05%; in test [5], -0.85%; in test [6] it was -15.3%.
As for `CCOC(=O)C/C(C(=O)O)=C(\C)c1ccc2ccccc2c1`, the growth inhibition is -10.4% in test [1]; 18.1% in test [2]; 20.9% in test [3]; 1.15% in test [4]; -2.25% in test [5]; -0.85% in test [6].
For the compound `CC(=O)OCC(OC(C)=O)C(OC(C)=O)c1cnn(-c2ccccc2)n1` (stereo not drawn), the growth inhibition in test [1] was 12.6%; in test [2], -1.5%; in test [3], 2.5%; in test [4], 17.7%; in test [5], 24.6%; in test [6], 22%.
On to `CCOC(=O)C1C(NNC(N)=O)CN(C(=O)OCC)C1C(=O)OCC` (stereo not drawn), for which the growth inhibition is -9.2% in test [1]; -5.8% in test [2]; -15.9% in test [3]; 0.4% in test [4]; 8.45% in test [5]; 10.4% in test [6].
With `O=C1c2ccccc2C(=O)c2c1ccc(C1C(=O)c3ccccc3C1=O)c2-c1c(C2C(=O)c3ccccc3C2=O)ccc2c1C(=O)c1ccccc1C2=O`, the growth inhibition is -18.4% in test [1]; -16.8% in test [2]; -35.5% in test [3]; -17.5% in test [4]; -33.1% in test [5]; 4.15% in test [6].
Consider `Nc1ccc(O)cc1`, for which the growth inhibition was 15.2% in test [1]; 7.5% in test [2]; 39% in test [3]; 9.35% in test [4]; 3.45% in test [5]; 14.9% in test [6].
As for `COc1ccc(C2CC(c3ccccc3)=NN2c2ccccc2)cc1` (stereo not drawn), the growth inhibition is 0.75% in test [1]; -14.4% in test [2]; 5.85% in test [3]; -7.55% in test [4]; 4.85% in test [5]; 7.95% in test [6].
Consider `CCc1n[nH]c(=O)n1/N=C/c1ccccc1O`, for which the growth inhibition was -9.2% in test [1]; 3.8% in test [2]; -5.75% in test [3]; 3.4% in test [4]; -0.35% in test [5]; 24.6% in test [6].
`CCOC(=O)/C(=C\n1c(=O)[nH]c(=O)[nH]c1=S)C(=O)c1ccccc1`: the growth inhibition in test [1] was -22.8%; in test [2], -17.4%; in test [3], -9.25%; in test [4] it was 7.35%; in test [5], -17.9%; in test [6], -13.2%.
Take `O=C(/C=C/c1ccccc1)N(Cc1ccccc1)c1ccccc1`: the growth inhibition in test [1] was 94.3% (active); in test [2], 96.7% (active); in test [3], 96.7% (active); in test [4], 93.5% (active); in test [5], 95.2% (active); in test [6], 95.6% (active).
For the compound `NC(=O)Nc1ccc(S(=O)(=O)c2ccc(N)cc2)cc1`, the growth inhibition in test [1] was 0.5%; in test [2], -5.2%; in test [3] it was 12.5%; in test [4], -5.35%; in test [5] it was 4%; in test [6], -15.7%.
`CC(C)Nc1ncnc2c1cnn2-c1ccccc1`: the growth inhibition in test [1] is -5.9%; in test [2] it was -17.1%; in test [3], 0.65%; in test [4], -57.7%; in test [5], 13.5%; in test [6], -11.3%.
Turning to `O=C1C=C(Nc2ccc(Cl)cc2Cl)c2ccccc2C1=O`, the growth inhibition is 30.2% in test [1]; 17.7% in test [2]; 17.2% in test [3]; 29% in test [4]; 27.9% in test [5]; 37.5% in test [6].
On to `c1ccc2c3c([nH]c2c1)CCCCCC3`, for which the growth inhibition in test [1] is 19.2%; in test [2], 14.6%; in test [3], 15.1%; in test [4], 13.2%; in test [5], 21.8%; in test [6], 15.9%.
With `CC(C)(C)c1ccc(C(=O)O)c(O)c1.CC(C)(C)c1ccc(C(=O)O)c(O)c1.[Cu]`, the growth inhibition was 24.6% in test [1]; 15.1% in test [2]; 43.4% in test [3]; 47.6% in test [4]; 2.75% in test [5]; 37.1% in test [6].
For `CC(C)c1ccc(/C=C/C(=O)c2ccc([N+](=O)[O-])cc2)cc1`, the growth inhibition in test [1] is 9.75%; in test [2] it was 2.2%; in test [3], 11.7%; in test [4], -13.3%; in test [5], 20.9%; in test [6], 3.15%.
Take `COc1ccc(CCCCC(=O)O)cc1`: the growth inhibition was -12.1% in test [1]; -3.4% in test [2]; -0.65% in test [3]; -2.7% in test [4]; -7.55% in test [5]; -9.1% in test [6].
Take `Cc1cc(OCCBr)ccc1[N+](=O)[O-]`: the growth inhibition in test [1] was -4.5%; in test [2], 9.45%; in test [3], -17.6%; in test [4] it was -15.1%; in test [5], 22.7%; in test [6], 0.45%.
Turning to `Cn1c(=O)c2conc2n(-c2ccc(Cl)cc2)c1=O`, the growth inhibition is 11.2% in test [1]; -0.1% in test [2]; -12.2% in test [3]; -19.9% in test [4]; 2.55% in test [5]; -3.25% in test [6].
Regarding `Cn1c(=O)c2nc(SC3CCCCC3)n(C)c2n(C)c1=O`, the growth inhibition in test [1] is -12.7%; in test [2] it was -9.05%; in test [3], -9.85%; in test [4], -28.3%; in test [5], 4.5%; in test [6], -15.3%.
With `Clc1ccc(Nc2ncnc3oc(-c4ccccc4)c(-c4ccccc4)c23)cc1`, the growth inhibition in test [1] is 6.7%; in test [2] it was 13%; in test [3], 1.3%; in test [4] it was -5.05%; in test [5] it was -4.1%; in test [6] it was 4.65%.
As to `CCOC(=O)C(=O)Nc1cccc(NC(=O)C(=O)OCC)n1`, the growth inhibition in test [1] was 2.5%; in test [2], -21.6%; in test [3] it was -19.1%; in test [4], 4.4%; in test [5], -13.8%; in test [6] it was -6.05%.
On to `CCCc1c(O)cccc1O`, for which the growth inhibition was 13.8% in test [1]; 6.55% in test [2]; 16.9% in test [3]; -5.55% in test [5]; 11% in test [6].
With `O=C1c2ccccc2C(=O)N1CCOCCOCCOCCN1C(=O)c2ccccc2C1=O`, the growth inhibition in test [1] was 9.4%; in test [2] it was -5.95%; in test [3], -0.75%; in test [5], -2.75%; in test [6], -36%.
Taken in the same sequence, the figures for `COc1nc2ccccc2nc1OC` were -14.1%, -8.75%, -5.5%, 4.45% and 4%.
Taken in the same sequence, the figures for `NC(Cc1cccs1)C(=O)O` (stereo not drawn) were -31.9%, -21.9%, -27.6%, -2.5% and -37.1%.

(Values after PubChem BioAssay (NCI).)
